# Assay results taken from publication PMC5540273 (PLoS ONE, 2017).
# System: T1, PFTK1
# T1 construct: gene CDK14
# Conditions: concentration: 1 μM,replicates: in singlicate; n = 1
# 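Also: KINOMEscan kinase panel screen.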
row,Structure (SMILES),%Inh [%]
1,Cl.Cl.NC[C@H](CC1CCCCC1)NC(=O)c1cc(Br)c(-c2ccnc3[nH]ccc23)s1 [GSK1581427],28
2,CN(C)CCOc1ccc(-c2cc(-c3c[nH]nc3-c3ccccn3)ccn2)cc1 [GW835314],1
3,CNC(=O)c1ccccc1Sc1ccc2c(/C=C/c3ccccn3)n[nH]c2c1,2
4,O=C(NCCNc1ccnc(NCc2ccc(F)cc2)n1)c1cc2ccccc2s1 [GSK1379944],11
5,Cc1cc2cn[nH]c2cc1-c1cccc2c(N)c(C(N)=O)nnc12,0
6,CC(C)N1C(=O)Cc2cc(Nc3ncc(C(F)(F)F)c(NCc4cccc(S(C)(=O)=O)c4)n3)ccc21,14
7,Cl.Oc1cc(-c2nc(-c3ccccc3)[nH]c2-c2ccncc2)ccc1Cl [SB-386023],0
8,CC(C)Nc1cc(-c2ccc3c(N)n[nH]c3c2)nc(N)n1 [GSK2221681],0
9,Cc1ccc(-n2nc(C(C)(C)C)cc2NC(=O)Nc2ccc(OCCN3CCOCC3)c3ccccc23)cc1 [GW839464],2
10,C[C@@H](Oc1cc(-c2cnn(C3CCNCC3)c2)cnc1N)c1c(Cl)ccc(F)c1Cl,0
11,Cc1n[nH]c2ccc(-c3cc(OC[C@@H](N)Cc4ccccc4)cnc3-c3ccoc3)cc12.O=C(O)C(F)(F)F.O=C(O)C(F)(F)F [GSK507358],9
12,CCN(CC)CCOc1ccc(Nc2ncc3cc(-c4c(Cl)cccc4Cl)c(=O)n(C)c3n2)cc1 [SB-601273],0
13,Cl.Cl.Nc1nc(-c2ccc3c(N)n[nH]c3c2)cc(N2CCCC(NC(=O)c3ccccc3)C2)n1 (stereo not drawn) [GSK2286775],18
14,Cc1cc(C(=O)Nc2ccc(Oc3ccc4nc(NC(=O)C5CC5)cn4n3)cc2)nn1-c1ccccc1,0
15,Nc1nc(Nc2ccccc2)cc(-c2ccc3c(N)n[nH]c3c2)n1 [GSK2225749],9

# System: PHKG1
# Conditions: concentration: 1 μM,replicates: in singlicate; n = 1
row,Structure (SMILES),%Inh [%]
1,CCn1c(-c2nonc2N)nc2c(C#CC(C)(C)O)nc(OCCN)cc21.Cl.Cl [GSK902056],0
2,COc1ccc(C[C@@H](CN)NC(=O)c2cc(Br)c(-c3ccnc4[nH]ccc34)s2)cc1.Cl.Cl [GSK1389063],45
3,Cc1ccc2c(-c3ccncc3)c(-c3ccc(F)cc3)nn2c1.Cl [GW461484],33
4,Cl.Cl.NC[C@H](Cc1ccc(C(F)(F)F)cc1)NC(=O)c1cc(Br)c(-c2ccnc3[nH]ccc23)s1 [GSK1487252],0
5,O=C(NCCCN1CCOC1=O)c1cnc(NCc2cc(Cl)ccc2Cl)nc1NC1CCCC1,0
6,C=CC(=O)Nc1cc2c(Nc3ccc(F)c(Cl)c3)ncnc2cc1OCCCN1CCOCC1 [GW781483],0
7,NC(=O)c1cc(-c2ccccc2)cc2c(C3CCNCC3)c[nH]c12 [GSK301362],17
8,C[C@@H]1CCN(C(=O)CC#N)C[C@@H]1N(C)c1ncnc2[nH]ccc12,15
9,Cc1occc1-c1nc(N)c(OC[C@@H](N)Cc2c[nH]c3ccccc23)cc1-c1cc2c(C)n[nH]c2cn1 [GSK1660450],84
10,C[C@H]1Oc2cc(cnc2N)-c2c(nn(C)c2C#N)CN(C)C(=O)c2ccc(F)cc21,54
11,CN(C)CC(O)COc1ccc(Nc2nccc(-c3cnn4nc(N5CCOCC5)ccc34)n2)cc1 (stereo not drawn) [GW767488],38
12,CCN(CC)CCCCNc1ncc2cc(-c3c(Cl)cccc3Cl)c(NC(=O)NC(C)(C)C)nc2n1,0
13,Cl.Cl.NC[C@H](CC1CCCCC1)NC(=O)c1cc(Br)c(-c2ccnc3[nH]ccc23)s1 [GSK1581427],20
14,CN(C)CCOc1ccc(-c2cc(-c3c[nH]nc3-c3ccccn3)ccn2)cc1 [GW835314],47
15,CNC(=O)c1ccccc1Sc1ccc2c(/C=C/c3ccccn3)n[nH]c2c1,16
16,O=C(NCCNc1ccnc(NCc2ccc(F)cc2)n1)c1cc2ccccc2s1 [GSK1379944],0
17,Cc1cc2cn[nH]c2cc1-c1cccc2c(N)c(C(N)=O)nnc12,26
18,CC(C)N1C(=O)Cc2cc(Nc3ncc(C(F)(F)F)c(NCc4cccc(S(C)(=O)=O)c4)n3)ccc21,0
19,Cl.Oc1cc(-c2nc(-c3ccccc3)[nH]c2-c2ccncc2)ccc1Cl [SB-386023],0
20,CC(C)Nc1cc(-c2ccc3c(N)n[nH]c3c2)nc(N)n1 [GSK2221681],11
21,Cc1ccc(-n2nc(C(C)(C)C)cc2NC(=O)Nc2ccc(OCCN3CCOCC3)c3ccccc23)cc1 [GW839464],0
22,C[C@@H](Oc1cc(-c2cnn(C3CCNCC3)c2)cnc1N)c1c(Cl)ccc(F)c1Cl,24
23,Cc1n[nH]c2ccc(-c3cc(OC[C@@H](N)Cc4ccccc4)cnc3-c3ccoc3)cc12.O=C(O)C(F)(F)F.O=C(O)C(F)(F)F [GSK507358],0
24,CCN(CC)CCOc1ccc(Nc2ncc3cc(-c4c(Cl)cccc4Cl)c(=O)n(C)c3n2)cc1 [SB-601273],0
25,Cl.Cl.Nc1nc(-c2ccc3c(N)n[nH]c3c2)cc(N2CCCC(NC(=O)c3ccccc3)C2)n1 (stereo not drawn) [GSK2286775],0
26,Cc1cc(C(=O)Nc2ccc(Oc3ccc4nc(NC(=O)C5CC5)cn4n3)cc2)nn1-c1ccccc1,49
27,Nc1nc(Nc2ccccc2)cc(-c2ccc3c(N)n[nH]c3c2)n1 [GSK2225749],0
